Hits are enriched below; roughly 6.9% of the tested compounds scored in any of these assays.
NR3A LBD binder – NR3A (human) ligand-binding domain modulation. NR3A LBD differential scanning fluorimetry, Tm shift; 0% = protein alone, 100% = glycine-bound protein. Tm shift relative to glycine control, % at 25 µM. 2.5% of 340,000 active. AID 1259313;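 active = melting temperature shift of at least 10% of the positive control shift, at one fixed dose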
MPTP block – permeability transition pore inhibition; isolated mouse mitochondria, Ca2+ swelling absorbance, 30 min; inhibition, % at 10 µM; 1.4% of 360,000 active; AID 602449;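 active = inhibition of 50% or more, scaled per plate between neutral and stimulator controls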;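 note: 0% = DMSO wells given calcium and 100% = 1 mM EGTA wells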
CSC inhib – blocks cancer stem cells; cancer stem cell-like cells viability, luminescence; inhibition, % at 7.5 µM; 1.1% of 300,000 active; AID 2717; in the data active = inhibition above about 75%; tested in HMLE shEcad cells
Mdm2-MdmX inh – human Mdm2/MdmX binding inhibition. SaOS-2 split-luciferase Mdm2/MdmX complementation, luminescence. inhibition, % at 8 µM. 3% of 330,000 active. AID 485346;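 active = inhibition of at least 50% at 8 µM in the primary screen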
Beta cell apopt – blocks beta cell apoptosis | 0.8% of 300,000 active | INS-1E cytokine-induced death, ATP luminescence, 48 h; percent of positive-control rescue, neutral wells zero | protection from apoptosis, % (no concentration beside the values);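 active = Every replicate reaches about 75%, or at least half do and their mean reaches it too, limit read from the data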;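 note: 0% = cytokine-treated negative control wells and 100% = positive control rescue; higher means more ATP so stronger rescue from cytokine killing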
SKKanGAS inh – SKKanGAS growth inhibition; S. pyogenes SKKanGAS, kanamycin growth, BacTiter-Glo, 6 h; inhibition, % at 7.5 µM; 1.3% of 300,000 active; AID 1662;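 active = mean replicate score, as percent of positive control median, at least 50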;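 note: strain carries kanamycin resistance gene driven by streptokinase promoter and grows in 40 µg/ml kanamycin; loss of luminescence reflects streptokinase promoter inhibition or plain growth inhibition; 0% = median of DMSO wells and 100% = positive control at its reference dose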
Mdm2 MdmX conf – human Mdm2/MdmX binding inhibition, confirmed. AID 489028. 55% of 10,000 active. shares compounds with Mdm2-MdmX inh. luminescent assay. inhibition, % at 8 µM; in the data active = inhibition above about 40%
FLuc counter – inhibits full-length luciferase, flagging false Mdm2/MdmX hits. shares compounds with Mdm2-MdmX inh. SaOS-2 full-length luciferase counterscreen, luminescence. inhibition, % at 8 µM. 77% of 6,200 active;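 active = mean inhibition at 8 µM reaching about 37%, which flags the compound as non-specific, limit read from the data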;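 note: p53-null SaOS-2 cells with luciferase driven by a doxycycline-inducible promoter; compound on cells about two nights before reading with doxycycline added after day one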
An asterisk follows results filed as active; / = no result shown.

SMILES	NR3A LBD binder	MPTP block	CSC inhib	Mdm2-MdmX inh	Beta cell apopt	SKKanGAS inh	Mdm2 MdmX conf	FLuc counter
CCN(CC)C(=O)CN1C(=O)/C(=C/c2ccccc2)SC1=S	0	10	20	63*	-60	6	45*	28
COc1cc2oc3ccccc3c(=O)c2cc1OC	-4	0	4	29	11	-11	/	/
CCOc1cc(C=C(C(=O)OC)C(=O)OC)ccc1OCc1ccc([N+](=O)[O-])cc1	-1	-3	-13	96*	56	/	75*	44*
CC(=O)Nc1ccc(N2CCOCC2)c([N+](=O)[O-])c1	-1	0	-4	-8	-5	-1	/	/
Nc1nccc(-c2ccc(-n3cnc4ccccc43)cc2)n1	0	-1	/	70*	-11	-4	56*	22
O=C(CSc1ccc(Cl)cc1)Nc1ccc(N2CCN(C(=O)c3ccco3)CC2)cc1	1	0	21	28	5	5	/	/
COCCn1c(C)cc(/C=C2/SC(=O)N(CC(=O)N3CCCC3)C2=O)c1C	0	-1	-7	3	-6	-5	/	/
CCCCN(CC)CCNC(=S)Nc1ccc2nc(N3CCN(C)CC3)cc(C)c2c1	/	0	71	67*	0	-2	45*	75*
COc1ccc(/C=N/NC(=O)c2ccc3nc[nH]c3c2)c(OC)c1	-10	0	-11	-11	-6	0	/	/
O=C(O)C1(Nc2ccc(Br)cc2)CCCC1	0	1	/	/	/	/	/	/
CCCC(=O)OCCNc1cc(Sc2nc3ccccc3[nH]2)c2nonc2c1[N+](=O)[O-]	-4	0	4	96*	4	26	99*	53*
O=C(c1c(F)c(F)c(F)c(F)c1F)N1CCN(c2cccc(C(F)(F)F)c2)CC1	4	3	46	58*	8	3	16	/
Cc1nnc(N2CCC(C(=O)N3CCCCCC3)CC2)c2nn(-c3ccc(Cl)cc3)c(C)c12	-9	-2	4	60*	4	-7	33	83*
Cc1nc(/C(N)=N/OC(=O)c2c(-c3ccccc3Cl)noc2C)cs1	0	7	18	93*	-1	2	76*	96*
O=C1/C(=C\c2ccc(-c3ccccc3Cl)o2)SC(=S)N1CC1CCCO1 (stereo not given)	0	3	3	13	-10	6	/	/
C=C1CCC[C@]2(C)C[C@H]3OC(=O)C(CN4CCCCC4CO)[C@H]3CC12 (stereo not given in full)	0	0	33	66*	-82	1	55*	38*
CN1C(=O)C2(Nc3ccccc3-c3nc4ccccc4n32)c2ccccc21 (stereo not given)	0	3	-20	48	-8	-8	/	/
O=C(Nc1ccc(N2CCCCC2)cc1)c1ccccn1	-1	-1	-4	81*	47	6	84*	28
CCn1c(O)c(/C=C/C=C/C=Nc2ccccc2)sc1=S	-1	0	-4	-17	0	11	/	/
COc1ccc(-c2csc(NC(=S)NC(=O)c3ccc4ccccc4c3)n2)cc1OC	-2	1	37	78*	15	4	11	/
CC(=O)N1CCN(c2ccccc2NC(=O)COc2cc(C)cc(C)c2)CC1	0	-2	/	3	5	-3	/	/
OC(c1ccc(Cl)cc1)c1ncc(-c2cccc(C(F)(F)F)c2)[nH]1 (stereo not given)	/	17	/	/	/	/	/	/
Cc1ccc(S(=O)(=O)Nc2cc(-c3nn(C)c(=O)c4ccccc34)ccc2N2CCOCC2)cc1	-2	-1	-4	86*	7	13	77*	30
O=C(NCC1CCCO1)c1c(O)c2cccc3c2n(c1=O)CCC3 (stereo not given)	0	-5	20	84*	2	1	58*	46*
CC(C)c1nc(SCC(=O)Nc2nc3c(s2)CCCC3)c2ccccc2n1	-12	1	-11	85*	-6	9	64*	45*
SMILES	NR3A LBD binder	MPTP block	CSC inhib	Mdm2-MdmX inh	Beta cell apopt	SKKanGAS inh	Mdm2 MdmX conf	FLuc counter
CCOC(=O)c1c(NC(=O)Cc2cccs2)sc(C(=O)NC2CCCC2)c1C	2	-3	12	28	8	-2	/	/
CCN1CCN(C(=O)CCNC(=O)Cn2cnc3ccccc3c2=O)CC1	2	0	-9	-19	-9	0	/	/
Cc1nnc(SCC2=C(C(=O)O)N3C(=O)C(NC(=O)COc4ccccc4)C3SC2)s1 (stereo not given)	3	-3	/	18	/	/	/	/
Cc1cc(NCCCn2ccnc2)n2ncc(-c3ccccc3)c2n1	5	-5	1	74*	2	/	70*	134*
O=C(c1ccc(Cl)c(Cl)c1)N1CCC(=O)N(C(COCc2ccccc2)Cc2ccccc2)CC1 (stereo not given)	-6	0	38	61*	-1	18	48*	90*
CCOc1ccc(/C=C2\SC(=S)N(CCC(=O)N(CCO)c3ccccc3)C2=O)cc1	-1	1	9	65*	-40	15	17	/
CCOc1cccc(/C=C/c2ccc3cccc(O)c3n2)c1O	-4	3	57	67*	36	107*	-36	/
CN(Cc1ccco1)C(=O)C1CCCN(c2ncnc3c2nc2n3CCCCC2)C1 (stereo not given)	-1	2	11	14	1	2	/	/
CC1CCc2cc(F)ccc2N1C(=O)CSc1nnc2c(n1)[nH]c1ccc(F)cc12 (stereo not given)	24*	14	46	84*	41	20	24	/
COc1cc(C(=O)Oc2ccccc2/C=N/NC(=O)c2ccc(C)c(Cl)c2)cc(OC)c1OC	-2	14	24	58*	93*	13	27	/
Cc1ccc(NC(=O)COC(=O)c2ccc(-n3nc(C)cc3C)cc2)c(F)c1	3	-1	8	1	4	/	/	/
Cc1cccc(NC(=O)C2CCCN(S(=O)(=O)c3cccs3)C2)c1C (stereo not given)	-1	1	-21	-11	-3	7	/	/
COc1cc2c(cc1OC)CN(c1nc(CN3CCCCC3)nc3sc4c(c13)CCCC4)CC2	3	21	21	53*	32	6	44*	62*
COc1ccc(NC(=O)Cn2c(C)cc(=O)c3cccc(OC)c32)cc1	-1	2	-3	36	0	-3	/	/
CCN(CC)S(=O)(=O)c1ccc(OC(C)C)c(NC(=O)c2c3c(nc4ccccc24)CCN(Cc2ccccc2)C3)c1	3	1	/	55*	14	12	54*	80*
O[C@@H]1CN(CC2CCCCC2)[C@@H](c2ccccc2)C[C@H]1n1cc(-c2ccc(F)cc2)nn1	/	1	/	/	/	/	/	/
Cc1ccc(NC(=O)COC(=O)COc2cccc3c2OC(C)(C)C3)c(C)c1	0	-1	/	-17	-4	3	/	/
